An excerpt weighted towards active compounds, which were near 12% of everything screened.
Pf growth 48h = inhibits P. falciparum growth in the first generation, 48 h | 310,000 compounds, 5.9% hits | Potency, µM (series often up to 28.7 µM), for the others: at the top dose activity change, negative = inhibition, usual class: inhibitors | P. falciparum luciferase growth in erythrocytes, 48 h; also: % is scaled to controls: 0 for no effect and ±100 for the full control effect
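Here the parasites carry a stable luciferase gene and grow inside erythrocytes in Albumax-based RPMI medium with compound for one erythrocytic cycle. Activity is scored as loss of luminescent signal.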
SARS PLpro yeast = SARS-CoV PLP inhibition in yeast; S. cerevisiae expressing SARS-CoV PLpro, growth rescue; Potency, µM (top dose mostly 32.9 µM), for inactives: at the highest dose activity, positive = growth rescue, usual class: activators; 330,000 compounds, 0.19% hits; AID 485353; calls by dose curve; also: 0% is about no effect; nearly all actives have a fitted effect of over 55% in size
Sm TGR block = blocks Schistosoma mansoni thioredoxin glutathione reductase | AID 485364 | Potency, µM (doses to about 114 µM), for the others: top-dose activity change, negative = inhibition, actives largely listed as inhibitors | 360,000 compounds, 3% hits | purified TGR, DTNB reduction, TNB absorbance 405 nm | Q962Y6; also: % is scaled to controls: 0 for no effect and ±100 for the full control effect; nearly all actives have a fitted effect of over 60% in size
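Kinetic colorimetric format: TGR-catalysed, NADPH-driven DTNB reduction monitored via TNB absorbance. Enzyme dispensed at 20 nM; compound exposure 15 min at room temperature before reaction start.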
Pf growth 96h = P. falciparum growth inhibition at 96 hour, primary screen for plastid delayed-death inhibitors; P. falciparum luciferase reporter growth, 96 h; Potency, µM (titrated, usually from 28.7 µM), for the others: at the highest dose activity change, negative = inhibition, actives largely listed as inhibitors; 320,000 compounds, 6.9% hits; AID 504834; also: % is scaled to controls: 0 for no effect and ±100 for the full control effect
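Erythrocytes infected with luciferase-expressing P. falciparum were dispensed at 2% hematocrit and 0.05% parasitemia (final), then incubated with compounds 96 hours at 37 C in 5% CO2. Luminescence after detection reagent addition reported growth.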
* = called active by the depositor; ? = inconclusive; nt = no result given. Unless noted, calls follow the shape of the dose curve; as a rule, active = well fitted curve in the direction sought with a large enough effect; inconclusive = small, poorly fitted or top-dose-only effect, or another doubt; inactive = no such curve, though single readings can be large; an effect the other way counts as inactive or inconclusive. Potency is read from the fitted curve at half-maximal effect.

SMILES | Pf growth 48h | SARS PLpro yeast | Sm TGR block | Pf growth 96h
COC(=O)C1(Cc2ccc(O)cc2)OC(=O)C(O)=C1c1ccc(O)cc1 (stereo unspecified) | ? | 1.0% | 15.8µM* | -11.8%
Cc1cc(C)n2nc(SCC(=O)c3c(N)n(CC(C)C)c(=O)n(C)c3=O)nc2n1 | 4.65µM* | -8.5% | 3.6% | ?
C#CCOCCOCCOCCNc1nc(N2CCN(C(=O)CCCCCCCCCCNC(=O)[C@H]([C@@H](C)CC)n3cc(CCCCCN)nn3)CC2)nc(N2CCN(C(=O)CCCCCCCCCCNC(=O)[C@H](CO)n3cc(CCCCCN)nn3)CC2)n1 | 13.1µM* | -2.4% | ? | ?
CCOc1ccc(-c2nnc(SCC(=O)Nc3cccc(Cl)c3C)o2)cc1 | nt | nt | 0.5% | nt
COC(=O)[C@]1(C)N[C@H](CN(C)C(=O)Nc2ccc(C(F)(F)F)cc2)[C@@H]2C(=O)N(C)C(=O)[C@@H]21 | nt | -0.1% | nt | nt
Cc1ccc(CS(=O)Cc2ccc(C(=O)NCc3ccc4c(c3)OCO4)o2)cc1 (stereo unspecified) | 12.3% | -4.8% | -11.9% | 13.1µM*
CC1=C(C(N)=O)C(c2cccc(C)c2)n2nc(-c3cccc(C)c3)nc2N1 (stereo unspecified) | nt | nt | -1.7% | nt
O=C(Nc1ccccc1O)c1ccc(C(=O)c2ccccc2)o1 | 8.28µM* | -7.0% | -25.0% | ?
Cc1ccc(S(=O)(=O)N2CCC(C(=O)NCC3CC3)CC2)cc1 | 5.86µM* | 0.9% | -1.7% | 0.0%
CCNc1nc(NCC)nc(N(C)/N=C/c2ccco2)n1 | ? | -1.0% | 35.5µM* | 1.47µM*
Clc1ccc(-c2nnc(Sc3nc4ccccc4o3)c3ccccc23)cc1 | 36.7% | 1.1% | 3.9% | 7.7%
OCCN1CCN(CCOc2cccc(Cl)c2)CC1 | 21.9% | -6.5% | 2.8% | 1.65µM*
COc1ccccc1OC(=O)CCc1nc2ccccc2s1 | 10.4µM* | 2.5% | -3.7% | -12.9%
NC(=O)NOCc1ccc(Cl)cc1Cl | 27.7% | 2.7% | 0.4% | 17.8%
COc1ccc(CCN2C(=O)N(c3cccc(C)c3)C(=O)C2CC(=O)Nc2ccccc2)cc1OC (stereo unspecified) | nt | nt | 1.1% | nt
CCC(C)NC(=O)c1ccccc1NC(=O)c1ccc(CSc2ccccc2)cc1 (stereo unspecified) | 11.7µM* | -4.2% | 1.9% | -0.1%
O=C(CCS(=O)(=O)c1ccccc1)N(CCCN1CCOCC1)c1nc2ccccc2s1 | 70.8% | -5.8% | 2.51µM* | 106.4%
COc1cc(-c2nc3ccc(C)cn3c2NCc2ccccc2)ccc1SC1CCCCC1 | ? | -9.3% | -0.3% | 4.65µM*
CC(=O)N1CCC2(CC1)C(C#N)=C(N)OC1=C2C(=O)CC(C)(C)C1 | ? | -1.8% | -7.6% | 55.2%
COc1cc(C(=O)O)cc(NC(=O)c2cccs2)c1OC | 41.7% | 18.2% | 2.9% | -23.9%
O=c1c2ccccc2[nH]c(=S)n1CCCN1CCN(C2CCCCC2)CC1 | 13.1µM* | 0.3% | 0.8% | nt
Cc1cc2cc(CNC(=O)c3ccc(S(=O)(=O)N4CCOCC4)cc3)ccc2n1C | 13.1µM* | 13.2% | -0.8% | ?
C=CCC(O)(CCN1CCCCC1)c1ccccc1 (stereo unspecified) | 12.6% | 4.2% | 25.1µM* | 40.6%
CCC(=C(c1ccc(OC)cc1)c1ccc(OC)cc1)c1cn(CC(O)CN(CCO)CCO)c2ccccc12 (stereo unspecified) | 9.28µM* | 3.1% | -13.9% | ?
CCOc1ccc(Nc2nc3c(S(=O)(=O)c4ccc(CC)cc4)nnn3c3ccc(Cl)cc23)cc1 | nt | nt | 1.2% | nt
SMILES | Pf growth 48h | SARS PLpro yeast | Sm TGR block | Pf growth 96h
CC(=O)c1ccc(NC(=O)c2sc(-n3nc(C)c(Cc4ccc5c(c4)OCO5)c3C)nc2C)cc1 | nt | nt | -11.4% | nt
COc1ccc(Cn2c(CCC(=O)Nc3ccc(CC#N)cc3)nc3cccnc32)cc1 | ? | 6.7% | 8.7% | 3.7µM*
Cc1ccccc1NC(=S)c1ccc2ccccc2n1 | -27.2% | -24.9% | 50.1µM* | 19.5%
Cc1cc(C)c(S(=O)(=O)NCc2ccc3c(c2)CCN3C(=O)c2ccccc2)c(C)c1 | nt | nt | 1.4% | nt
Cc1cccc2cc(CN(C(=O)c3cnccn3)C3CCCCC3)c(Cl)nc12 | 4.15µM* | -9.0% | -7.9% | ?
COC(=O)[C@@]12CCCCN1[C@H](c1ccc(-c3ccc(Cl)c(Cl)c3)c(OC)c1)[C@H]1C(=O)N(C)C(=O)[C@H]12 | nt | -1.1% | nt | nt
COc1cc(-c2noc(-c3ccc(NCCc4ccccc4)c([N+](=O)[O-])c3)n2)cc(OC)c1OC | nt | nt | -6.1% | nt
CC(C)N1CCc2c(sc(NC(=O)c3ccc(S(=O)(=O)N4CCc5ccccc54)cc3)c2C(N)=O)C1 | 4.15µM* | 0.3% | 2.4% | 7.38µM*
COc1ccc(OC)c(Nc2c3c(nc4ccccc24)CCC3)c1 | ? | 0.5% | 0.0% | ?
N#CC1=C(N)Oc2cc(O)ccc2C1c1ccccc1 (stereo unspecified) | 0.7% | 1.4% | -2.5% | nt
COc1cccc(C(=O)Nc2cccc(C(=O)OCc3cc(=O)n4c5c(sc4n3)CCCC5)c2)c1 | nt | nt | 8.3% | nt
Cc1ccc(CSc2c(C)cnc3c2c(=O)n(C)c(=O)n3C)cc1 | nt | nt | 9.9% | nt
S=c1nc[nH]c2c1ncn2C1CCCC1 | -12.3% | 1.8% | -5.7% | ?
COC(=O)[C@@]12CCCN1[C@H](c1ccc(-c3ccccc3)c(OC)c1)[C@H]1C(=O)N(C)C(=O)[C@H]12 | nt | -21.5% | nt | nt
Cn1cc(C(=O)NC2CCCCCCC2)c(=O)c2cc(S(=O)(=O)N3CCCC3)ccc21 | ? | 8.0% | 1.1% | 8.28µM*
O=C(c1ccccc1)N1CCC(c2nc3c(nnn3Cc3ccccc3Cl)c(=O)[nH]2)CC1 | nt | 13.9% | -4.7% | 8.28µM*
Cc1c(C(=O)Nc2ccc(C(C)C)cc2)sc2nc3n(c(=O)c12)CCC3 | nt | nt | -7.9% | nt
CC1CCCCC1NC(=O)NC(=O)COC(=O)c1nccnc1N (stereo unspecified) | nt | -6.9% | nt | nt
CC(=O)NC(c1cc(Cl)c2cccnc2c1O)C(C)C (stereo unspecified) | 3.7µM* | 0.7% | 5.8% | 10.4µM*
CCOC(=O)c1c(CN2CCN(c3ccccc3)CC2)oc2cc(Br)c(O)cc12 | 1.65µM* | 4.2% | 8.0% | ?
CCN(C(=O)c1cc(Cl)ccc1OC)c1ccccc1C | ? | 21.0% | -0.2% | -3.2%
CCOc1cc(-c2nccc3cc(OC)c(OC)cc23)cc(OCC)c1OCC | 10.4µM* | -5.4% | 0.7% | 10.7µM*
CCc1ccc(-n2nc(C)c3c(C(=O)N4CCN(c5cccc(Cl)c5)CC4)cc(C)nc32)cc1 | nt | nt | 9.5% | nt
Cc1ccc(NC(=O)CN(C)Cc2c(O)ccc3ccccc23)cc1 | 30.9% | -2.3% | 0.316µM* | 13.9%
Cc1cc(N2CCC(C)CC2)nc2ccc(NC(=O)Cc3c(F)cccc3Cl)cc12 | nt | nt | -12.0% | nt
Cc1cc(=O)oc2c(C)c(OC(C)C(=O)Nc3ccc(N4CCC(C)CC4)cc3)ccc12 (stereo unspecified) | 7.38µM* | 4.0% | 1.8% | 3.29µM*
CSc1oc(-c2ccc(F)cc2)nc1S(=O)(=O)c1ccc(Br)cc1 | nt | nt | 8.5% | nt
Cc1ccc(Cn2ncc(Cl)c(Cl)c2=O)cc1 | -2.2% | -20.7% | 3.55µM* | ?
O=S(=O)(c1ccccc1)N1CCN(c2ccnc3cc(Cl)ccc23)CC1 | ? | -2.9% | nt | 30.1%

Bioassay records: PubChem, National Center for Advancing Translational Sciences (NCATS)
